# Active and inactive are the calls of the source. Unless noted, how the calls were made is not given here.
# Tests used:
# [1] = anti-His antibody binders, primary screen, artefact control for SMM control protein annotation, biochemical, small-molecule microarray, 635 nm fluorescence (AID 1128); conditions: anti-His Alexa647 antibody binding, higher = more signal;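 further: score merges feature fluorescence with signal-to-noise for each printed compound spot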
# [2] = system: Human papillomavirus type 1a E7 protein (residues 1-88); experiment: HPV1a E7 small-molecule binders, primary screen, biochemical, small-molecule microarray, residues 1-88, 635 nm (AID 1129); conditions: small-molecule microarray binding, fluorescence 635 nm; higher = more signal
# [3] = molecular target: Focal adhesion kinase 1 (Homo sapiens) (UniProt Q05397); experiment: small-molecule microarray binders of FAK, primary screen, biochemical, 635/667 nm fluorescence, BSA, DTT (AID 1130); conditions: PTK2 binding, 635 nm fluorescence, higher = more signal;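 further: composite of spot emission at 667 nm and signal to noise over triplicate slides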
# Focal adhesion kinase 1 (Homo sapiens), sequence (Q05397 whole entry, looked up): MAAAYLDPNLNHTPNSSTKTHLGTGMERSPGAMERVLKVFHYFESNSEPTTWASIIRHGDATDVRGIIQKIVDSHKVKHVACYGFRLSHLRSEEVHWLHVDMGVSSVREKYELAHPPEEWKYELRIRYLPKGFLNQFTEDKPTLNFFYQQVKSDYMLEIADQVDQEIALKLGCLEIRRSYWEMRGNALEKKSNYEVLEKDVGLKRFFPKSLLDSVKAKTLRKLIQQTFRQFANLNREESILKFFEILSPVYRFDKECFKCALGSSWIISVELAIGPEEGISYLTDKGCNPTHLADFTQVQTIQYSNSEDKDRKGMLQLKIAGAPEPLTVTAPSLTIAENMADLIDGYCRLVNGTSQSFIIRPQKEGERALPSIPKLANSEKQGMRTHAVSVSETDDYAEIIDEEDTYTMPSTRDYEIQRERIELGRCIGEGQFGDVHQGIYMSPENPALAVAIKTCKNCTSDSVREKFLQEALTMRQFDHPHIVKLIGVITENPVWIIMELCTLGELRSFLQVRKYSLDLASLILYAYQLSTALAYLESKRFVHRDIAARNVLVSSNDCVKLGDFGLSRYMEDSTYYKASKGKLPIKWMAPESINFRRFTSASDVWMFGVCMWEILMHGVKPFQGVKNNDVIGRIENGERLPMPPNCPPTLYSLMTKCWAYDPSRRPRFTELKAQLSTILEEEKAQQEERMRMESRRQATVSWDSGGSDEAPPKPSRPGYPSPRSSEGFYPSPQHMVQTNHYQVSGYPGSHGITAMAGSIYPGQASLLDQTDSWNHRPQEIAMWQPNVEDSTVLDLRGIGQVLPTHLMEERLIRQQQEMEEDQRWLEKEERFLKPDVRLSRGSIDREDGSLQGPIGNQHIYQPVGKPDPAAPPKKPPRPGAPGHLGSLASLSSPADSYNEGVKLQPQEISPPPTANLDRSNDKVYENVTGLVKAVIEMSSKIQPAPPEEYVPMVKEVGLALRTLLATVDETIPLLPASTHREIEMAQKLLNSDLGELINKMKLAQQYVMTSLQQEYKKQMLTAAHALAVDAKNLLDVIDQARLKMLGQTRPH
# [4] = system: Fibrinogen (Alexa647-labelled); experiment: fibrinogen binders on compound microarrays, profiling panel, artefact control for SMM control-protein annotation, biochemical, small-molecule microarray, 635/667 nm fluorescence (AID 1131); conditions: fibrinogen-A647 binding fluorescence, higher = more signal;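 further: z-score merges 667 nm fluorescence with per-spot signal-to-noise over triplicate slides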
# [5] = molecular target: Follistatin (Homo sapiens) (UniProt P19883); experiment: follistatin binders on small-molecule microarrays, primary screen, biochemical, small-molecule microarray, 635/667 nm fluorescence (AID 1132); conditions: FST binding, 635 nm fluorescence, higher = more signal
# Follistatin (Homo sapiens), sequence (P19883 whole entry, looked up): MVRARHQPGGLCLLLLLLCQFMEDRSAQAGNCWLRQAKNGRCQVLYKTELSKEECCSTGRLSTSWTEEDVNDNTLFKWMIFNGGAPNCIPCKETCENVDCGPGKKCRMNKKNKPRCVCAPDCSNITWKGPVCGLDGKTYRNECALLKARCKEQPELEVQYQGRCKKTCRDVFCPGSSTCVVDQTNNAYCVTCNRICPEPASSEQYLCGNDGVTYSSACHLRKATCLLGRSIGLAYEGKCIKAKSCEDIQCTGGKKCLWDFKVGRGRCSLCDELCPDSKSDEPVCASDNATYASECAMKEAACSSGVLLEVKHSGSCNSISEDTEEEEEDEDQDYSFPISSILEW
# [6] = molecular target: Fibroblast growth factor 2 (Homo sapiens) (UniProt P09038); experiment: FGF2 binders on small-molecule microarrays, primary screen, biochemical, small-molecule microarray, 635/667 nm fluorescence (AID 1133); conditions: small-molecule microarray binding, FGF2, fluorescence 635/667; higher = more signal
# Fibroblast growth factor 2 (Homo sapiens), sequence (P09038 whole entry, looked up): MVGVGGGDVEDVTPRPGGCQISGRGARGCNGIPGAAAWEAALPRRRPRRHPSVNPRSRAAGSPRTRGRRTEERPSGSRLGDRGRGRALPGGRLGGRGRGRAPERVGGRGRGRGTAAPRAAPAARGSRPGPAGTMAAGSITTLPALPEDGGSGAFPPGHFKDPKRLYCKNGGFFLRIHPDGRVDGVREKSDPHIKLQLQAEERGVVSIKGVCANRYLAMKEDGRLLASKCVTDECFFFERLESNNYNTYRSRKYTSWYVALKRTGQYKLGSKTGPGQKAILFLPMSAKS
# [7] = mitochondrial membrane potential change in A549 cells, profiling panel, cell-based, JC-1 fluorescence, basal, 24 h, 100 nL (AID 1138); conditions: higher = more signal;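 further: A549 lung adenocarcinoma cells under basal conditions with no added stimulus; test concentration not given here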
# Lefty1 = Lefty1 binders on small-molecule microarrays, primary screen, biochemical, small-molecule microarray, 635/667 nm fluorescence (AID 1139); conditions: small-molecule microarray binding, fluorescence 635/667; higher = more signal
# [8] = system: wheat germ agglutinin (Triticum aestivum), Alexa647-labelled; experiment: wheat germ agglutinin binders on compound microarrays, profiling panel, artefact control for SMM control-protein annotation, biochemical, small-molecule microarray, 635/667 nm fluorescence (AID 1140); conditions: WGA-A647 binding, 635 nm fluorescence, higher = more signal;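 further: score merges 667 nm feature emission with signal to noise over triplicate slides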
# [9] = molecular target: Luciferin 4-monooxygenase (Photinus pyralis) (UniProt P08659); experiment: firefly luciferase enzyme inhibitors, primary screen, biochemical, luminescence, purified enzyme, 2006 set (AID 1141); conditions: SteadyGlo luminescence, 30 min, higher = more signal, called active from +8 up or from −8 down;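 further: cell-free assay with purified firefly luciferase at 100 ng per well in PBS; test concentration not given here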
# Luciferin 4-monooxygenase (Photinus pyralis), sequence (P08659 whole entry, looked up): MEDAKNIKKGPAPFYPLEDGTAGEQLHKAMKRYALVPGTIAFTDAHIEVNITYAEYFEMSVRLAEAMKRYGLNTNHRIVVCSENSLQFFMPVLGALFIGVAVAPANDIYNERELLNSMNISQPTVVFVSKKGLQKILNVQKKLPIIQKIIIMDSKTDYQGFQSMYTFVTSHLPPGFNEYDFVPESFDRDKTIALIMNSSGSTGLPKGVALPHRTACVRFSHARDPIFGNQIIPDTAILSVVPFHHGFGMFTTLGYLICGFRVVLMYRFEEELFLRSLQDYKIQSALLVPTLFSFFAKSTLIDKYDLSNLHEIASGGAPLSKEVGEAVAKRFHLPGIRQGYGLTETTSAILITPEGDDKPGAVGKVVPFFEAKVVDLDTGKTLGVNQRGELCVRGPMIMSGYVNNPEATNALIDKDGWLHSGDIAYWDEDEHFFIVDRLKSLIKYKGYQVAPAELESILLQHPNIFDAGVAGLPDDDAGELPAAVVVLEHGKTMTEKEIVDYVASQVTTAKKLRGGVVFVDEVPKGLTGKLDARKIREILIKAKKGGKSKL
# [10] = system: Wnt5a (protein binding on small-molecule microarray); experiment: Wnt5a binders on small-molecule microarray, primary screen, biophysical, 635/667 nm fluorescence (AID 1142); conditions: 635 nm fluorescence, higher = more signal;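 further: fluorescence read at 667 nm with signal to noise per printed feature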
# [11] = cell viability in Huh7 cells, primary screen, cytotoxicity control for HCV replication inhibitor project, CellTiter-Glo luminescence, basal, 48 h (AID 1143); conditions: Huh7 HCV replicon, higher = more signal, called active from +8 up or from −8 down;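 further: Huh7 hepatoma cells carrying a hepatitis C replication reporter with no stimulus; test concentration not given here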
# [12] = P. aeruginosa biofilm formation inhibitors, primary screen, PAO1 strain, BacTiter-Glo luminescence, LB-PBS (AID 1144); conditions: 12 h, higher = more signal
# [13] = CREB reporter modulators without forskolin, primary screen, cell-based, PC12, CRE-LacZ reporter, unstimulated (AID 1145); conditions: no forskolin, luminescence, 4.5 h, higher = more signal, called active from +8 up or from −8 down
# [14] = CREB reporter modulators under forskolin, primary screen, cell-based, PC12, CRE-LacZ reporter, forskolin-stimulated (AID 1146); conditions: luminescence, 4.5 h, higher = more signal, called active from +8 up or from −8 down;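 further: PC12 cells with 6xCRE LacZ reporter stimulated by forskolin 10 µM; beta-galactosidase reporter signal reflecting CREB driven transcription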
# [15] = molecular target: Streptavidin (Streptomyces avidinii) (UniProt P22629); experiment: streptavidin binders on small-molecule microarray, primary screen, artefact control for SMM compound annotation, biophysical, 635/667 nm fluorescence (AID 1147); conditions: streptavidin binding, higher = more signal;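 further: signal reflects streptavidin binding to arrayed compounds as a control protein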
# Streptavidin (Streptomyces avidinii), sequence (P22629 whole entry, looked up): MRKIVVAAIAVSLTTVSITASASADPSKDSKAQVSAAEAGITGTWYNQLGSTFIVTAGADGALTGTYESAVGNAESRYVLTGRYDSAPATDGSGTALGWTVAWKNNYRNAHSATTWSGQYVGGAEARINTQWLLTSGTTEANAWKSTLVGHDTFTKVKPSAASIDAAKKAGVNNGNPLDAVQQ
# [16] = small-molecule binders of probe aInhba, primary screen, biochemical, small-molecule microarray, 635/667 nm fluorescence (AID 1148); conditions: higher = more signal;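 further: score merges 667nm spot fluorescence with signal-to-noise for antibody binding to printed compounds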
# Torsin-1A (Homo sapiens) [17] = molecular target: Torsin-1A (Homo sapiens) (UniProt O14656); experiment: torsin A binders from cell lysate, primary screen, small-molecule microarray, wild-type, 635/667 nm (AID 1149); conditions: COS7 hTOR1A-WT lysate, 635 nm fluorescence, higher = more signal
# Torsin-1A (Homo sapiens), sequence (O14656 whole entry, looked up): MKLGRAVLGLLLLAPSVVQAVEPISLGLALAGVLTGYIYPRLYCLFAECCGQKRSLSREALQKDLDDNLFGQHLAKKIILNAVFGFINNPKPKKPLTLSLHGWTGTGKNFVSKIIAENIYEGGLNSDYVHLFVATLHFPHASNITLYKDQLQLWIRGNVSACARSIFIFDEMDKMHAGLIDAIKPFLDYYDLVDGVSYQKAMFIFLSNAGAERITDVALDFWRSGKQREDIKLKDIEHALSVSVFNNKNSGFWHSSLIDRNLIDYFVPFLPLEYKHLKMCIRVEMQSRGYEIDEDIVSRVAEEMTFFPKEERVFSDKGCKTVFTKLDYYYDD
# Torsin-1A (Homo sapiens) [18] = molecular target: Torsin-1A (Homo sapiens) (UniProt O14656); experiment: small-molecule binders of mutant TOR1A in lysate, primary screen, cell lysate, small-molecule microarray, COS7 lysate, 635/667 nm fluorescence (AID 1150); conditions: COS7 hTOR1A mutant lysate, 635 nm fluorescence, higher = more signal;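 further: score pools 667 nm emission and signal to noise measuring lysate protein binding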
# [19] = system: Sonic hedgehog protein (Shh); experiment: small-molecule binders of Shh protein, primary screen, biochemical, small-molecule microarray, 635/667 nm fluorescence (AID 1151); conditions: small-molecule microarray binding, 635 nm fluorescence; higher = more signal;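 further: Shh protein binding to compounds spotted on small-molecule microarray slides; score combines spot fluorescence intensity with signal-to-noise across triplicate slides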
Compound,composite z-score [1],composite z-score [2],composite z-score [3],composite z-score [4],composite z-score [5],composite z-score [6],z-score [7],composite z-score (Lefty1),composite z-score [8],z-score [9],composite z-score [10],z-score [11],z-score [12],z-score [13],z-score [14],composite z-score [15],composite z-score [16],composite z-score (Torsin-1A (Homo sapiens) [17]),composite z-score (Torsin-1A (Homo sapiens) [18]),composite z-score [19]
CCCCN1CC=CC23O[C@@H]4/C=C\CCC(C)OC(=O)C4[C@H]2C(=O)N(C(CO)C(C)C)[C@@H]3C1=O (stereo not given in full),-0.0545,-0.205,-0.35,-0.188,0.508,0.149,-0.0444,0.774,-0.0541,0.323 (inactive),-0.0931,0.415 (inactive),0.524 (inactive),-0.895 (inactive),-0.651 (inactive),-0.271,-0.128,0.624,0.517,1.42
C#CCN([C@@H](Cc1ccc(O)cc1)C(=O)OC)[C@@H](/C=C/C1CC1)[C@H](O)Cc1ccccc1,0.241,-0.968,-0.0524,-0.519,0.814,-0.0354,-1.6,0.618,-0.55,-0.0396 (inactive),-0.595,-5.26 (inactive),0.709 (inactive),16.1 (active),1.17 (inactive),-0.492,-0.128,-0.541,-0.12,0.825
CN(C)c1ccc(C(O)C2C=CC3C(=O)N(c4ccccc4)C(=O)C3N2Nc2ccc([N+](=O)[O-])cc2)cc1 (stereo not given),1.35,1.19,-0.165,0.979,1.01,-0.181,-0.621,0.149,0.623,-0.421 (inactive),0.0074,-0.619 (inactive),0.108 (inactive),0.49 (inactive),-0.464 (inactive),0.769,-0.0736,0.603,0.377,-0.13
CN(C)CCCNC(=O)[C@@]1(C)c2ccccc2C(=O)N(Cc2ccccc2)[C@H]1c1ccc(CO)cc1,0.761,-1.49,-0.3,-0.995,0.392,-0.0132,-0.322,-0.067,-0.749,-0.0692 (inactive),0.0404,-1.97 (inactive),0.329 (inactive),0.389 (inactive),0.261 (inactive),-0.324,-0.176,-0.334,-0.365,0.498
C=C(C(=O)CC[C@@H](OC(C)=O)c1ccc(CO)o1)C(C)C,0.922,-0.218,-0.26,0.454,1.33,1.49,-0.246,1.59,-0.0963,-1.76 (inactive),0.911,1.18 (inactive),-0.947 (inactive),0.275 (inactive),2.17 (inactive),0.0155,-0.0427,-0.427,-0.0059,1.91
C=C(C)C1CCC(C(O)C2C=CC3C(=O)N(C)C(=O)C3N2N2CCCCC2)CC1 (stereo not given),1.17,1.24,0.525,0.884,1.21,0.286,0.32,0.962,1,0.344 (inactive),0.467,0.635 (inactive),-0.0283 (inactive),0.622 (inactive),0.924 (inactive),1.61,0.143,0.476,1.34,0.758
O=C(CS)NCCCCCCNC(=O)[C@H]1C[C@H]2C(=O)N[C@@H](Cc3ccccc3)C(=O)N2[C@H]1c1ccc(O)cc1,1.29,1.25,0.904,0.476,1.22,1.62,-1.61,0.852,0.195,-1.17 (inactive),0.491,0.167 (inactive),-0.31 (inactive),0.822 (inactive),0.368 (inactive),-0.513,-0.162,1.08,0.768,1.62
COC(=O)[C@@]1(Cc2ccccc2)[C@H]2c3cc(C(=O)N(C)C)n(Cc4c(CO)[nH]cc(C)c4=O)c3C[C@H]2CN1C(=O)c1ccccc1,0.886,0.677,0.206,0.819,-0.0699,-0.615,0.238,-0.016,1,0.379 (inactive),0.259,0.229 (inactive),0.268 (inactive),-0.568 (inactive),0.977 (inactive),0.0174,-0.0963,0.376,0.478,-0.842
COC(=O)C(CC#Cc1ccc2c(c1)[C@]1(C(=O)N2)[C@H](c2ccccc2OCCO)N2[C@H](c3ccccc3)[C@H](c3ccccc3)OC(=O)[C@H]2[C@@H]1C(=O)NC[C@H](O)c1ccccc1)C(=O)OC,1.42,1.23,3.08,0.427,0.597,1.06,-0.789,0.697,1.14,-0.832 (inactive),0.572,-3.75 (inactive),-1.26 (inactive),-0.168 (inactive),0.717 (inactive),0.0979,-0.199,0.951,0.68,1.22
CC(=O)NCCCC[C@@H]1NC(=O)[C@@H]2C[C@H](C(=O)NCCCC[N+](C)(C)C)[C@H](c3ccc(O)cc3)N2C1=O,3.1,-0.882,-0.218,0.764,1.48,1.73,-1.12,1.49,-0.23,-0.174 (inactive),0.522,-2.24 (inactive),-0.279 (inactive),-0.122 (inactive),-0.528 (inactive),-0.146,0.242,0.804,0.547,2.24
